Residual activity data for one compound are collected here from ChEMBL document CHEMBL2218924, “A broad activity screen in support of a chemogenomic map for kinase signalling research and drug discovery” (Biochem J, 2013).

In test [1] the target is T1, Serine/threonine-protein kinase TBK1 (Homo sapiens) (UniProt Q9UHD2).
T1 sequence (whole entry): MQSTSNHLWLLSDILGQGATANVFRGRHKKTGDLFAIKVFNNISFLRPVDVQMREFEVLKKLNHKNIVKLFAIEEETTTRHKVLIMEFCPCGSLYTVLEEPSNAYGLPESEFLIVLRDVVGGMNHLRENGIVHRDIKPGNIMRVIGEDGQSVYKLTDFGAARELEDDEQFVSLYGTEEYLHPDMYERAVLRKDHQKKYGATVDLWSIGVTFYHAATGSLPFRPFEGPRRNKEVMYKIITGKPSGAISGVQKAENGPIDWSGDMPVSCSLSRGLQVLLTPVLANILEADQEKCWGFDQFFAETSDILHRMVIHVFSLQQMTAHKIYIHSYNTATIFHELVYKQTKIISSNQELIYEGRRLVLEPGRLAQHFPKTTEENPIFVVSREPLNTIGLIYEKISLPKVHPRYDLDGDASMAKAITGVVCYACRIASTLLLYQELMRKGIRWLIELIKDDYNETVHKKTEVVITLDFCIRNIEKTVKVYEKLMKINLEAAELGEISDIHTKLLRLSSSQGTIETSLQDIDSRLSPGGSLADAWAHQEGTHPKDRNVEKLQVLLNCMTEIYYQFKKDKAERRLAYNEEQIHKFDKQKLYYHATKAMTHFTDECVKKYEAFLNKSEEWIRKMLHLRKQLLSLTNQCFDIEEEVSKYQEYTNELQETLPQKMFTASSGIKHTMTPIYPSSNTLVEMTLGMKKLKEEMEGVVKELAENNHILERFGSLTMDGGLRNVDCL
The settings on record: at 10 µM.

Test [2] addresses T2, TGF-beta receptor type-1 (Homo sapiens) (UniProt P36897).
T2 sequence (whole entry): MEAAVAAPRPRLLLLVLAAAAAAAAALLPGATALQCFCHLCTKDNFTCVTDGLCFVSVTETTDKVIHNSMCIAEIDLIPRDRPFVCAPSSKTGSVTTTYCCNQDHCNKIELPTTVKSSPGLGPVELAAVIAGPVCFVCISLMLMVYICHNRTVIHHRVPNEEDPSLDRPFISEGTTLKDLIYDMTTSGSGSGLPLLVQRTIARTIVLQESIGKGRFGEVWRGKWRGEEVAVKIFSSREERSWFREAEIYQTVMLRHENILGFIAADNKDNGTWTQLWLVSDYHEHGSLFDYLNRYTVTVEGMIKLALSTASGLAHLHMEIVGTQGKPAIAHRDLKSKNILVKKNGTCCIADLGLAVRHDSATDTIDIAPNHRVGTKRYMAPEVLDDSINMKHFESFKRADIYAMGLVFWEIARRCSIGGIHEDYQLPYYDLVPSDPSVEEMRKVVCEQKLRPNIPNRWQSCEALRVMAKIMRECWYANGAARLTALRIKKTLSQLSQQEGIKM
Conditions: at 1 µM.

The target of test [3] is T2, TGF-beta receptor type-1 (Homo sapiens). The settings on record: at 10 µM.
Test [4] concerns the target Insulin-like growth factor 1 receptor (Homo sapiens) (UniProt P08069). Conditions: at 1 µM.
For test [5] the target is unchanged. The settings on record: at 10 µM.
Test [6] has as its target T3, Inhibitor of nuclear factor kappa-B kinase subunit alpha (Homo sapiens) (UniProt O15111).
T3 sequence (whole entry): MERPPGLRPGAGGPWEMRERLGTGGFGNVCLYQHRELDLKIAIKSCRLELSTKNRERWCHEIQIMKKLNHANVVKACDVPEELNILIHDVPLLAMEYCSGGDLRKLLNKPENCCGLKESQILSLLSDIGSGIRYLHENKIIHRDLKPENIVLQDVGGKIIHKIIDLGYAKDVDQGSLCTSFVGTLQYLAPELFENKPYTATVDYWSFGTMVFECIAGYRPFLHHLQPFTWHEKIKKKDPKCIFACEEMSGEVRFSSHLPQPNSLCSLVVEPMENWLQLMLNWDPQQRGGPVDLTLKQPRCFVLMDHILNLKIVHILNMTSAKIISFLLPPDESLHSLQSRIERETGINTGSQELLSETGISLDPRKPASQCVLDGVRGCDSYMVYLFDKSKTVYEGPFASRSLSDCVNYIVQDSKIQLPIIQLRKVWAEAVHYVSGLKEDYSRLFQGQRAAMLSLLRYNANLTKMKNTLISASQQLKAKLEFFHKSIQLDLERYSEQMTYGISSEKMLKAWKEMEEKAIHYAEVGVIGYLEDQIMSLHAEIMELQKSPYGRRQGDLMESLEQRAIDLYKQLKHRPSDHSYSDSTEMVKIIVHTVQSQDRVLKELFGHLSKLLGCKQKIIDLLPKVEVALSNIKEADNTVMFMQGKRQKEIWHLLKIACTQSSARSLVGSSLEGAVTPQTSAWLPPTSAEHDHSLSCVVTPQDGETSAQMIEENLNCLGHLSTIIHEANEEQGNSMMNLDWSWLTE
Conditions: at 1 µM.

Test [7] has as its target T3, Inhibitor of nuclear factor kappa-B kinase subunit alpha (Homo sapiens). The settings on record: at 10 µM.
For test [8], the target named is T4, Inhibitor of nuclear factor kappa-B kinase subunit beta (Homo sapiens) (UniProt O14920).
T4 sequence (whole entry): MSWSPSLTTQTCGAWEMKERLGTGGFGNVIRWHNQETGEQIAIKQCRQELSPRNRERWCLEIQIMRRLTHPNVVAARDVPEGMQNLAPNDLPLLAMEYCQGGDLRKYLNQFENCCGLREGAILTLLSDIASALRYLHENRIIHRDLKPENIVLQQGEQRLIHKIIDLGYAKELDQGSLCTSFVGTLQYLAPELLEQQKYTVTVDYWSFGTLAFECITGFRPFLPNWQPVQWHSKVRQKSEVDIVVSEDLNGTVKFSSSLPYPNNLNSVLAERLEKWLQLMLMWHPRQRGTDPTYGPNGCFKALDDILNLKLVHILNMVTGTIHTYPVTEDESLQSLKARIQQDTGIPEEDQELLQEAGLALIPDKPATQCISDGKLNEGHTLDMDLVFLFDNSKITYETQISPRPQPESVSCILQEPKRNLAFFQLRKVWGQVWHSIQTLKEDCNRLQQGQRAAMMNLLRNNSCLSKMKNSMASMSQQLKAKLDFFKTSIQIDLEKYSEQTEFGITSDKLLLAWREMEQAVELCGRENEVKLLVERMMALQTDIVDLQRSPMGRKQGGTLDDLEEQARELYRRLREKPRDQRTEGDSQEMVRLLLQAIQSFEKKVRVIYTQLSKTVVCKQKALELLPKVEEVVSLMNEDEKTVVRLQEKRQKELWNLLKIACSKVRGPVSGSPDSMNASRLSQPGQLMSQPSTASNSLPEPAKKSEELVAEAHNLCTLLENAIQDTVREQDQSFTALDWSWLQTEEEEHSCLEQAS
The settings on record: at 1 µM.

In test [9] the target is T4, Inhibitor of nuclear factor kappa-B kinase subunit beta (Homo sapiens). Conditions: at 10 µM.
In test [10] the target is Insulin receptor (Homo sapiens) (UniProt P06213). The settings on record: at 1 µM.
Insulin receptor (Homo sapiens), sequence (P06213 28-758 limits assumed): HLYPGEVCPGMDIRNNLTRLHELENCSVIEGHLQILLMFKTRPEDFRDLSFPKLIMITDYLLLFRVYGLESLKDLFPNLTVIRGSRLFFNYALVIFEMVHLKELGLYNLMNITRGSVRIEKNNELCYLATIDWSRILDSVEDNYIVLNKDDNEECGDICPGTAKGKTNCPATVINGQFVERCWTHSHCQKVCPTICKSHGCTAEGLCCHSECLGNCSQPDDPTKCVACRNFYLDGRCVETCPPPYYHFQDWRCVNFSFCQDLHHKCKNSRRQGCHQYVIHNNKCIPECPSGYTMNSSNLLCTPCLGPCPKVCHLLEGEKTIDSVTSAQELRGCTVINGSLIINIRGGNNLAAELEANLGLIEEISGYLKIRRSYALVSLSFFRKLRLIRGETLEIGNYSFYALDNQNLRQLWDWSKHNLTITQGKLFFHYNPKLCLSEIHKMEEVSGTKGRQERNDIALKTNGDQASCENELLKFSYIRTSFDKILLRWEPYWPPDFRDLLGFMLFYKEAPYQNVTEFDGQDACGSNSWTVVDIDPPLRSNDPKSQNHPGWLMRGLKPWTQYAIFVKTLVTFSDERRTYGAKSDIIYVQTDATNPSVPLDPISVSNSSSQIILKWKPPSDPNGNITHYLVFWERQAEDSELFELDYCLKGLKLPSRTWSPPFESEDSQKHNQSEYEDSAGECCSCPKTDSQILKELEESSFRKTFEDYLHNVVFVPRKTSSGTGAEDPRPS
Insulin receptor (Homo sapiens), sequence (P06213 763-1382 limits assumed): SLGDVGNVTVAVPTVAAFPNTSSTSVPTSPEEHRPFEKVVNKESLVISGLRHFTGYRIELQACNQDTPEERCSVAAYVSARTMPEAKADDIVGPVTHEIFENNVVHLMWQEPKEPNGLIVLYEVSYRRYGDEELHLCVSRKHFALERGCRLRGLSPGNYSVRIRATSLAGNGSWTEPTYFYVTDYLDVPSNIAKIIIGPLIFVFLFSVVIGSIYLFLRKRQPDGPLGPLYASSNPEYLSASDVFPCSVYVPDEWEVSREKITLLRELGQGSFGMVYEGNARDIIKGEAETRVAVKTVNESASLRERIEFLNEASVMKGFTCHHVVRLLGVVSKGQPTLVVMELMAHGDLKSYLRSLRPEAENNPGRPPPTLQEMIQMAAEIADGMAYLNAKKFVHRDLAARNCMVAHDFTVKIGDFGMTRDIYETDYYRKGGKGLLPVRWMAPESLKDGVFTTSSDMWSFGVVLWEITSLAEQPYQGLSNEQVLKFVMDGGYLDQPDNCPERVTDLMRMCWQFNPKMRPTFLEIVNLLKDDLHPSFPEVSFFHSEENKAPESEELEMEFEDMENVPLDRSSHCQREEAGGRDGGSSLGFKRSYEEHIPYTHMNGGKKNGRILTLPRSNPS

Insulin-like growth factor 1 receptor (Homo sapiens), sequence (P08069 31-736 limits assumed): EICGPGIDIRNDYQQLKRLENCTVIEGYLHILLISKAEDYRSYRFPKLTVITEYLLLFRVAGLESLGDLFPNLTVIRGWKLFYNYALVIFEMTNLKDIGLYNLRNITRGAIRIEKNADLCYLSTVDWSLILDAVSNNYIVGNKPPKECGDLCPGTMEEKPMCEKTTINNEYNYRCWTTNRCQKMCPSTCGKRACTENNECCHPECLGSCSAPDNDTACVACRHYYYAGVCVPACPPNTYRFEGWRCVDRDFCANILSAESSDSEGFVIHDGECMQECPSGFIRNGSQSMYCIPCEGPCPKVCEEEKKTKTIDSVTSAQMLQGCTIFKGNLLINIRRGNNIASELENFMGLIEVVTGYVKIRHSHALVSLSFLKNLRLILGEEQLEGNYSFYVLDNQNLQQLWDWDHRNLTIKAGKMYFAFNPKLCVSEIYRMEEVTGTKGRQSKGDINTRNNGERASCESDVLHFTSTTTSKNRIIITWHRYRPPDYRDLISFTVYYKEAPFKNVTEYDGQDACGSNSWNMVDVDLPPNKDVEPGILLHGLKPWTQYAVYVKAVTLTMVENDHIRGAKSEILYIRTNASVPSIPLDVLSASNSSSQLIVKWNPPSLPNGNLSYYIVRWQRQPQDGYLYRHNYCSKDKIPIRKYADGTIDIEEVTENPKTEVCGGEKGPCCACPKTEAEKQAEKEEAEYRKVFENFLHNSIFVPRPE
Insulin-like growth factor 1 receptor (Homo sapiens), sequence (P08069 741-1367 limits assumed): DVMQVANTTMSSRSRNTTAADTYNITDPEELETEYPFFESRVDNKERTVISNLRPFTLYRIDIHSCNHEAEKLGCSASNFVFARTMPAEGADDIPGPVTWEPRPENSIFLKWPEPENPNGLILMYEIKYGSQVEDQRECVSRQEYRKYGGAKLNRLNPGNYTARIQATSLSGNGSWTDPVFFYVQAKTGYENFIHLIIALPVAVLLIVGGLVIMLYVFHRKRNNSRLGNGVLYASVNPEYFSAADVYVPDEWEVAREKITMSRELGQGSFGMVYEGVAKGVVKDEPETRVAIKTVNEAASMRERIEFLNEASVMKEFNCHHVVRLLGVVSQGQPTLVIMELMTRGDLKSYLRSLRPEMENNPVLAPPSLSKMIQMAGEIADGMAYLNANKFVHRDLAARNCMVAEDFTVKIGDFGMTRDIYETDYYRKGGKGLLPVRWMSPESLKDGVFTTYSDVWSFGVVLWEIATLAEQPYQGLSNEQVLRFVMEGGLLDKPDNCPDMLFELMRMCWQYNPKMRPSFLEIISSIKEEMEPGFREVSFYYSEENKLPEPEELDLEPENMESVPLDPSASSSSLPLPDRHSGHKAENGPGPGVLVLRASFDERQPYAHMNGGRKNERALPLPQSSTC

The residual activity is the activity still measured, relative to the control. In the case of `Cn1cc(/C=C2\C(=O)Nc3ccc(S(N)(=O)=O)cc32)c2ccccc21`, the residual activity was 10% in [1]; 100% in test [2]; 96% in test [3]; 81% in test [4]; 86% in [5]; 100% in test [6]. In addition, the residual activity in [7] worked out at 92%; in [8], 87%; in test [9] it was 78%; in [10], 91%.
